{"source": "PubChem BioAssay (EPA / NIEHS)", "note": "Results filed as inconclusive are left out. Calls of active or inactive are those of the source. The calls were made as follows, unless noted: active = hit-call score of the fitted dose curve at least 0.9, where 1 is the maximum; inactive = score below 0.9.", "data": [{"assay": "CCTE_Padilla_ZF_144hpf_TERATOSCORE: (Legacy) CCTE's 144 Hour Post-fertilization zebrafish Assay Teratoscore, Padilla Lab (AID 2283679);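 as to AC50: zebrafish embryos with chorions exposed by immersion from 6-8 hpf to 5 dpf with daily renewal; teratogenicity score from eye scoring of death hatching and malformations at 144 hpf; higher score means more developmental defects relative to DMSO baseline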", "outline": "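Larvae scored by eye at 144 hpf for death, hatching and malformations after a day in clean Hanks'. Before that, daily-renewed exposure at 80 uM (0.4% DMSO, 26C) from roughly 6-8 hpf through 5 dpf, 4 embryos per chemical.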", "values": [{"smiles": "Cc1cc(NC(=O)C(=O)O)cc(C)c1Oc1ccc(O)c2c1CCC2", "AC50": "0.657 µM (active)"}, {"smiles": "Cc1c(C(=O)O)c(O)cc2c1C(=O)c1c(O)c([C@@H]3O[C@H](CO)[C@@H](O)[C@H](O)[C@H]3O)c(O)c(O)c1C2=O", "outcome": "inactive"}, {"smiles": "COc1cc(C=O)ccc1O", "AC50": "11.8 µM (active)"}, {"smiles": "CC(=O)OC/C=C(\\C)CCC=C(C)C", "AC50": "52.8 µM (active)"}, {"smiles": "C1CCC(SSC2CCCCC2)CC1", "outcome": "inactive"}, {"smiles": "Cc1oc(-c2ccccc2)nc1CCOc1cccc2c1ccn2CCC(=O)O", "AC50": "16.1 µM (active)"}, {"smiles": "O=c1c(O)c(-c2ccc(O)c(O)c2)oc2cc(O)cc(O)c12", "outcome": "inactive"}, {"smiles": "Oc1ccc2ccccc2c1N=Nc1ccccc1", "AC50": "5.21 µM (active)"}, {"smiles": "CN[C@H]1CC[C@@H](c2ccc(Cl)c(Cl)c2)c2ccc(S(N)(=O)=O)cc21", "AC50": "61.9 µM (active)"}, {"smiles": "C[C@]12C=CC(=O)C=C1CC[C@@H]1[C@@H]2C(=O)C[C@@]2(C)[C@H]1CC[C@]2(O)C(=O)CO", "outcome": "inactive"}, {"smiles": "Nc1ccccc1N", "AC50": "89.9 µM (active)"}]}, {"assay": "STM_H9_CystineISnorm_perc: Stemina devTOX quickPredict H9 human embryonic stem cell (hESC)-based Assay for Cystine (CYSS) Metabolite Biomarker, Normalized (AID 2283713)", "outline": "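H9 hESC, pluripotent; compound 72h, re-dosed q24h with medium change. Last-24h medium → 40% acetonitrile deproteinization → UPLC-HRMS. CYSS area / C13-CYSS standard, then % of 0.1% DMSO median.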", "values": [{"smiles": "Cc1cc(NC(=O)C(=O)O)cc(C)c1Oc1ccc(O)c2c1CCC2", "outcome": "inactive"}, {"smiles": "Cc1c(C(=O)O)c(O)cc2c1C(=O)c1c(O)c([C@@H]3O[C@H](CO)[C@@H](O)[C@H](O)[C@H]3O)c(O)c(O)c1C2=O", "outcome": "inactive"}, {"smiles": "Cc1oc(-c2ccccc2)nc1CCOc1cccc2c1ccn2CCC(=O)O", "AC50": "0.0105 µM (active)"}, {"smiles": "O=c1c(O)c(-c2ccc(O)c(O)c2)oc2cc(O)cc(O)c12", "outcome": "inactive"}, {"smiles": "Oc1ccc2ccccc2c1N=Nc1ccccc1", "outcome": "inactive"}, {"smiles": "Nc1ccccc1N", "outcome": "inactive"}]}, {"assay": "STM_H9_OrnCyssISnorm_ratio: Stemina devTOX quickPredict H9 human embryonic stem cell (hESC)-based Assay for Ornithine (ORN):Cystine (CYSS) Ratio (AID 2283714; active = hit-call score of the fitted dose curve at least 0.9, where 1 is the maximum)", "outline": "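Undifferentiated H9 hESCs were exposed to compound for 72h with media and chemical replaced every 24h. Final 24-h conditioned media were deproteinized and analysed by UPLC-HRMS. ORN and CYSS peak areas were normalized to C13 internal standards and the ratio taken versus 0.1% DMSO.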", "values": [{"smiles": "Cc1c(C(=O)O)c(O)cc2c1C(=O)c1c(O)c([C@@H]3O[C@H](CO)[C@@H](O)[C@H](O)[C@H]3O)c(O)c(O)c1C2=O", "outcome": "inactive"}, {"smiles": "Oc1ccc2ccccc2c1N=Nc1ccccc1", "outcome": "inactive"}, {"smiles": "Nc1ccccc1N", "AC50": "8.66 µM (active)"}]}]}
